Screens (PubChem)
MPTP inh = permeability transition pore inhibition; isolated mouse mitochondria, Ca2+ swelling absorbance, 30 min; inhibition, % at 10 µM; 1.4% of 360,000 active;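 active = inhibition of 50% or more, scaled per plate between neutral and stimulator controls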;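 also: 0% = DMSO wells given calcium and 100% = 1 mM EGTA wells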
tim23-1 inh = growth inhibitors of tim23-1 mutant yeast. AID 463212. inhibition, % at 20 µM. S. cerevisiae tim23-1 growth, BacTiter-Glo luminescence, 24 h. 1.3% of 330,000 active;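 active = growth inhibition of the mutant yeast at or above 50%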;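 also: temperature-sensitive mutant grown at 25 °C; plate controls were DMSO-treated mutant yeast for no effect and medium wells lacking yeast for full effect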
tim10-1 inh = growth inhibitors of tim10-1 mutant yeast | S. cerevisiae tim10-1 ts strain growth, BacTiter-Glo, 24 h | AID 463190 | 2.2% of 330,000 active | inhibition, % at 20 µM;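 active = inhibition of at least 40%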;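 also: mutant grown at 25 °C; 0% = DMSO wells with yeast and 100% = wells holding no yeast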
TIM10 inh = TIM10 yeast growth inhibition | S. cerevisiae TIM10 strain growth, BacTiter-Glo luminescence, 24 h | inhibition, % at 10 µM | 1.4% of 330,000 active | AID 463195;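 active = inhibition of 40% or more at the single tested concentration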;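 also: wild-type TIM10 isogenic control strain grown at permissive 25 °C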
Mdm2 MdmX PPI = human Mdm2/MdmX binding inhibition. SaOS-2 split-luciferase Mdm2/MdmX complementation, luminescence. 3% of 330,000 active. inhibition, % at 8 µM;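 active = inhibition of at least 50% at 8 µM in the primary screen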
Target sequence (O15151 whole entry, looked up): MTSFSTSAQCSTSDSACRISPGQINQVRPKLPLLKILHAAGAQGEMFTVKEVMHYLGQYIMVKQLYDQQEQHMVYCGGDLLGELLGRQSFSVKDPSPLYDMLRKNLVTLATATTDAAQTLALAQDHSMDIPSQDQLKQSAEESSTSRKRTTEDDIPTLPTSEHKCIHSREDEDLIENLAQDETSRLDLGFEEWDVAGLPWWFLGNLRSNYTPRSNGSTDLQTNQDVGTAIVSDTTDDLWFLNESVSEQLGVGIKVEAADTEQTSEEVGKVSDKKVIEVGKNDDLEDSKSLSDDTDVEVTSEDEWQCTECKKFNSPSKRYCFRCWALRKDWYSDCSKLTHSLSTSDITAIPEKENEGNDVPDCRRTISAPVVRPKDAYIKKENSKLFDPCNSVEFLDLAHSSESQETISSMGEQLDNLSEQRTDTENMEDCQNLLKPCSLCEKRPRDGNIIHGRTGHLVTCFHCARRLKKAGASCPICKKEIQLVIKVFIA
Target sequence (Q00987 whole entry, looked up): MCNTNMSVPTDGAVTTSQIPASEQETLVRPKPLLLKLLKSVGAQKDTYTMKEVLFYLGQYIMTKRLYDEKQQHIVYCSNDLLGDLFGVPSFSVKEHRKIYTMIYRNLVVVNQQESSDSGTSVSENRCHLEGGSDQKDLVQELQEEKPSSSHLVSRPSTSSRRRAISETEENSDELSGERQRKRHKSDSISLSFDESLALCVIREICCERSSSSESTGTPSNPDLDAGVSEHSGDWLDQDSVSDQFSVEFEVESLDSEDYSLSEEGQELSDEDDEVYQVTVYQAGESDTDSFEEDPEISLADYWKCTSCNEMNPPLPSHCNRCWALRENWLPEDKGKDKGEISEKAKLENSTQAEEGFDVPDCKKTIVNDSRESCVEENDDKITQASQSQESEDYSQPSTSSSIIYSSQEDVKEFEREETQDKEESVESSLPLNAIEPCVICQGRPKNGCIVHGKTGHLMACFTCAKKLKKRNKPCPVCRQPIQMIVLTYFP
TIM10 conf = confirmation of TIM10 yeast growth inhibitors | shares compounds with TIM10 inh | S. cerevisiae tim10 strain growth, BacTiter-Glo luminescence, 24 h | inhibition, % at 10 µM | 63% of 4,600 active | AID 463215;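 active = inhibition of yeast growth at or above a set limit in either of two replicates at 10 µM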;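 also: this counterscreen used the strain with wild-type TIM10; 0% = yeast with DMSO and 100% = medium wells lacking yeast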
tim23-1 confirm = confirmation of tim23-1 mutant yeast growth inhibitors. shares compounds with tim23-1 inh. S. cerevisiae tim23-1 growth, BacTiter-Glo luminescence, 24 h. inhibition, % at 20 µM. 83% of 4,400 active. AID 463218;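 active = inhibition above about 39% in either of two replicate wells at 20 µM, limit read from the data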;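 also: temperature-sensitive tim23-1 mutant grown at 25 °C; 0% = DMSO wells with yeast and 100% = medium wells without yeast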
Mdm2 MdmX conf = confirmation of human Mdm2/MdmX interaction inhibitors; shares compounds with Mdm2 MdmX PPI; Mdm2-MdmX binding, luminescent assay; inhibition, % at 8 µM; 55% of 10,000 active; AID 489028; in the data active = inhibition above about 40%
Full FLuc ctr = inhibits full-length luciferase, flagging false Mdm2/MdmX hits | shares compounds with Mdm2 MdmX PPI | SaOS-2 full-length luciferase counterscreen, luminescence | inhibition, % at 8 µM | 77% of 6,200 active | AID 504607;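 active = mean inhibition at 8 µM reaching about 37%, which flags the compound as non-specific, limit read from the data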;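 also: p53-null SaOS-2 cells with luciferase driven by a doxycycline-inducible promoter; compound on cells about two nights before reading with doxycycline added after day one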
Starred values were filed as active, the others as inactive; . = no result given. Only some compounds are listed: those with a hit (about 6.3% of all), similar ones and a draw of the others.

SMILES	MPTP inh	tim23-1 inh	tim10-1 inh	TIM10 inh	Mdm2 MdmX PPI	TIM10 conf	Mdm2 MdmX conf	Full FLuc ctr	others
CCN(CC)c1ccc(/C=N/NC(=O)c2ccco2)c(O)c1	1	75*	33	54*	59*	61*	57*	55*	tim23-1 confirm=77*
O=C(N/N=C/c1ccccc1O)c1cccc2ccccc12	0	66*	-13	41*	53*	21	53*	46*	tim23-1 confirm=39
CCCCN1C(=O)C(CC(=O)NCCCN(C)C)CC(C(=O)N(C)C)=C1C (stereo unspecified)	-1	.	.	.	.	.	.	.
COc1ccc(C(=O)O/N=C(\N)c2ccccn2)cc1	1	49	34	42*	97*	36*	94*	24
CC12CC(c3ccccc3O1)N(C(=O)c1ccco1)C(=S)N2c1ccc(F)cc1 (stereo unspecified)	0	48	38	42*	51*	40*	30	.
CC1(C(=O)NS(=O)(=O)Cc2cccc(Cl)c2)CCN1C(=O)c1ccc(C2CCCCC2)cc1 (stereo unspecified)	1	.	.	.	.	.	.	.
Cc1cc(C)nc(N/N=C/c2ccccc2Cl)n1	1	-16	13	10	-36	.	.	.
CCOC(=O)[C@]12CCC=C1N(Cc1ccc3c(c1)OCO3)C(=O)[C@H](CC(=O)NCCC(C)C)C2	1	.	.	.	.	.	.	.
Cc1cc(C2CCCCC2)n(O)c(=O)c1	0	66*	38	59*	74*	62*	58*	32	tim23-1 confirm=53*
CN1CCc2c(n(CC(O)CN3C(=O)c4ccccc4S3(=O)=O)c3ccccc23)C1=O (stereo unspecified)	-4	.	.	.	.	.	.	.
CC(=O)CSc1ccc(-c2nc3ccccc3[nH]2)cn1	-1	18	1	0	-93	.	.	.
COc1cc(/C=C2\CCC/C(=C\c3ccc(O)c(OC)c3)C2=O)ccc1O	1	82*	38	41*	100*	39*	89*	22	tim23-1 confirm=52*
COc1cc(CNc2ncnc3c2ncn3[C@H]2CN(CCc3ccccc3)C[C@@H](CO)O2)cc(OC)c1OC	0	.	.	.	.	.	.	.
Cc1ccc(S(=O)(=O)N2CCOCC2)cc1C(=O)NCCCN1CCCC1=O	-3	.	.	.	.	.	.	.
CCC(C)NCCCOc1ccc(Cl)cc1C(C)(C)C (stereo unspecified)	0	-2	-3	-3	7	.	.	.
O=C(N/N=C/c1c(O)ccc2ccccc12)c1cccnc1	1	42	13	42*	70*	37*	74*	30
COc1ccccc1/C=C/C1(C(=O)NC2CCCC2)CC(=O)N1c1ccc(F)cc1 (stereo unspecified)	0	35	38	41*	70*	21	89*	49*
O=C(Nc1ccc(S(=O)(=O)NC2CCCCC2)cc1)c1ccco1	0	7	-13	-1	17	.	.	.
Oc1c(CN2CCc3ccccc3C2)cc(Cl)c2cccnc12	-1	56*	35	43*	70*	41*	80*	46*	tim23-1 confirm=54*
Cc1ccc(/C=N/NC(=O)c2ccc3ccccc3c2)s1	-2	68*	-2	41*	56*	32*	68*	73*	tim23-1 confirm=73*
Cc1c(C)c2cccnc2c2ncccc12	0	69*	38	57*	85*	62*	87*	17	tim23-1 confirm=45*
NC(=O)c1oc2ccccc2c1NC(=O)c1ccc([N+](=O)[O-])o1	2	66*	29	57*	65*	66*	55*	32	tim23-1 confirm=59*
N#CC(c1ccc(N)cc1)C(CC(=O)c1ccccc1)c1ccccc1 (stereo unspecified)	0	.	.	.	.	.	.	.
Cc1ccc(-n2ncc(-c3n[nH]c(=S)o3)c2N)cc1C	0	.	.	.	.	.	.	.
COc1cccc(NC(=O)c2ccc(CN3CCN(c4ccccc4)CC3)cc2)c1	12	26	27	51*	57*	21	32	.
